In the supplement of paper PMC12819154, “High-throughput peptide-centric local stability assay extends protein–ligand identification to membrane proteins, tissues and bacteria” (Nature Structural & Molecular Biology, 2025):

compound: Nc1ncnc2c1ncn2[C@@H]1O[C@H](COP(=O)(O)OP(=O)(O)OP(=O)(O)O)[C@@H](O)[C@H]1O [adenosine 5'-triphosphate]; assay: log2 fold change of tryptic peptide abundance, ligand vs vehicle (limited proteolysis) (log2 ratio); higher = more trypsin-susceptible (destabilized); conditions: ligand concentration: 5 mM; sample: E. coli desalted lysate; replicate design: treated before aliquoting
Method: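 HT-PELSA: desalted E. coli K-12 BW25113 lysate (with 12 mM MgCl2) incubated with 5 mM ATP (pH 7) or water for 30 min at 25 C, then a 4 min trypsin pulse at 22 C. Peptides were quantified by DIA-MS (4 replicates). Value is the peptide log2 fold change (treated/control); negative = stabilized. Scale: negative = ligand-stabilized region.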
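Note: lysate desalted by size exclusion to strip endogenous ATP, peptide intensities built from DIA-NN precursor signals, and peptides missing any value discarded before comparison.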

UniProt P37344, sequence (P37344 whole entry): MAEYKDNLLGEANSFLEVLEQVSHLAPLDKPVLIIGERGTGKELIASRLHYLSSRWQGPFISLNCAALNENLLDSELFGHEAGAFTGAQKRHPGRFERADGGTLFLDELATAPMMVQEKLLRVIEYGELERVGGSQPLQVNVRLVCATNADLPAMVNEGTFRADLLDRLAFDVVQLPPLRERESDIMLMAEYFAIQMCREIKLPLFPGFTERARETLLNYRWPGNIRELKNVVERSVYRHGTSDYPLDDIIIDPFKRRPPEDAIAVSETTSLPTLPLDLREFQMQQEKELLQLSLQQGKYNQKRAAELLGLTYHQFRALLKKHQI
UniProt P77374, sequence (P77374 whole entry): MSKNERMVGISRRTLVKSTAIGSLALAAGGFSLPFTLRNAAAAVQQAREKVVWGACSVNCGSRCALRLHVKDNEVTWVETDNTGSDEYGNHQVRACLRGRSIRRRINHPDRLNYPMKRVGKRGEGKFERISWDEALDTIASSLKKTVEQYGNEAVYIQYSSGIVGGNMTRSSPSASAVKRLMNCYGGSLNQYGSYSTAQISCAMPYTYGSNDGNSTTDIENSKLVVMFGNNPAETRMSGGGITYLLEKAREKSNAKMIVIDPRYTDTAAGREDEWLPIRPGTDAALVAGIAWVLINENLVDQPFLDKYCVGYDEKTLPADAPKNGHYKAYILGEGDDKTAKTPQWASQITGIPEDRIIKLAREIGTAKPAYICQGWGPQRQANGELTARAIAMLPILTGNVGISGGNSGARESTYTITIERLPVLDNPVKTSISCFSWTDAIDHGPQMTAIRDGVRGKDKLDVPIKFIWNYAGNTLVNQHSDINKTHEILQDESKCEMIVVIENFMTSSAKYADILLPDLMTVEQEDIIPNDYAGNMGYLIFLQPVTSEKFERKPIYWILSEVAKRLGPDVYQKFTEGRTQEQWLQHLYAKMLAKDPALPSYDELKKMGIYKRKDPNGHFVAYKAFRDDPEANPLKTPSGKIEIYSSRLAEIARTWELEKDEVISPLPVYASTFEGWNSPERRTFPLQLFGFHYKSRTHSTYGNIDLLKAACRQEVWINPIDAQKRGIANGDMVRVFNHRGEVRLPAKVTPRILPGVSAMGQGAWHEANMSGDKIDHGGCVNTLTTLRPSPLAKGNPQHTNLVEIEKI
UniProt P30015, sequence (P30015 whole entry): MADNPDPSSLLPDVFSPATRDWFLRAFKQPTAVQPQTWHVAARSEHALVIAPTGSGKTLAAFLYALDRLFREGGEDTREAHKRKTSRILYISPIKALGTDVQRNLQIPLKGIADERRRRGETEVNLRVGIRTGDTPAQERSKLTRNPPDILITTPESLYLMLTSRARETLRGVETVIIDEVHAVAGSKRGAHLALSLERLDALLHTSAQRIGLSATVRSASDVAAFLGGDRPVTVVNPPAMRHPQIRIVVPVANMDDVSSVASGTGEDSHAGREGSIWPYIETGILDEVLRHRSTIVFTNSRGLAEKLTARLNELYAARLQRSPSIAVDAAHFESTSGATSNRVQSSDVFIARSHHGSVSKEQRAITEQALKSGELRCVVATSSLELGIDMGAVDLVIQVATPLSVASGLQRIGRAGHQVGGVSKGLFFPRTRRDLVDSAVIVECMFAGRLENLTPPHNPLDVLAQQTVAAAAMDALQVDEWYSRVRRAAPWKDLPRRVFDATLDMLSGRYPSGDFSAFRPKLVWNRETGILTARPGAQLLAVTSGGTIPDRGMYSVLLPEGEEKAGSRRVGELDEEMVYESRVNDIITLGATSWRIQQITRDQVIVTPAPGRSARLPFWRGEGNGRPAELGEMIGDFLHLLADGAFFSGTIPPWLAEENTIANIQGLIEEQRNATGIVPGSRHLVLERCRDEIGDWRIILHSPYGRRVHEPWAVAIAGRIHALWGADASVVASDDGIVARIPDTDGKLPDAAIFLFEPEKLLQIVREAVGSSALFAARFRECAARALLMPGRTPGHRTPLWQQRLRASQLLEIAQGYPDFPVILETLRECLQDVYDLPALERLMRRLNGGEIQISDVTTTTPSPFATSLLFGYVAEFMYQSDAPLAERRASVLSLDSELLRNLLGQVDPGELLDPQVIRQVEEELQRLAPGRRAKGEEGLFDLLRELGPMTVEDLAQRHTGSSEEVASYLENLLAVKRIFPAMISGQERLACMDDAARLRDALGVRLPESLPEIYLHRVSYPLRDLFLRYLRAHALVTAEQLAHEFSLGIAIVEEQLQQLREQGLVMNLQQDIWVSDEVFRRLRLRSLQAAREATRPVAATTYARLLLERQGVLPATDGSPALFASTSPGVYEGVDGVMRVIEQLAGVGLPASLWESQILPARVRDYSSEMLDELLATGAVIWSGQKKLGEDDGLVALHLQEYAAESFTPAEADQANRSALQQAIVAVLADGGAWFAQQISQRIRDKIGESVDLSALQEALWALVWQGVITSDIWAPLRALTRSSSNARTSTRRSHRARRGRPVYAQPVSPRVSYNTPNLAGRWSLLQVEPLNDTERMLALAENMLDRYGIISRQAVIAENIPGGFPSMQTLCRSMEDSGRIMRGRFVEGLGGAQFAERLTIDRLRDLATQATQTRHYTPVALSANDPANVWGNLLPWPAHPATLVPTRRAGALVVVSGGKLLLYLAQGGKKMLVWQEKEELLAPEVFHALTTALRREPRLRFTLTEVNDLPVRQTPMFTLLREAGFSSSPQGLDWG
UniProt P30178, sequence (P30178 whole entry): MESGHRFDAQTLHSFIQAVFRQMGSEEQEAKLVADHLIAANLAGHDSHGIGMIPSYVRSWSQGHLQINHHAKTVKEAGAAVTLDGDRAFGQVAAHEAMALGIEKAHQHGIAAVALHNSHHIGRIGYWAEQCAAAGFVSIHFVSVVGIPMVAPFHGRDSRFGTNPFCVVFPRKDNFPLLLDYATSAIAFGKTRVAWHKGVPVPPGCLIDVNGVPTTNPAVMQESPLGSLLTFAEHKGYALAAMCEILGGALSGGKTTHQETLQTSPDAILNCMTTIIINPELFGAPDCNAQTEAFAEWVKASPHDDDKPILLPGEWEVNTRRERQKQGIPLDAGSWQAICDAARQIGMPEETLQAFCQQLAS
UniProt P00914, sequence (P00914 whole entry): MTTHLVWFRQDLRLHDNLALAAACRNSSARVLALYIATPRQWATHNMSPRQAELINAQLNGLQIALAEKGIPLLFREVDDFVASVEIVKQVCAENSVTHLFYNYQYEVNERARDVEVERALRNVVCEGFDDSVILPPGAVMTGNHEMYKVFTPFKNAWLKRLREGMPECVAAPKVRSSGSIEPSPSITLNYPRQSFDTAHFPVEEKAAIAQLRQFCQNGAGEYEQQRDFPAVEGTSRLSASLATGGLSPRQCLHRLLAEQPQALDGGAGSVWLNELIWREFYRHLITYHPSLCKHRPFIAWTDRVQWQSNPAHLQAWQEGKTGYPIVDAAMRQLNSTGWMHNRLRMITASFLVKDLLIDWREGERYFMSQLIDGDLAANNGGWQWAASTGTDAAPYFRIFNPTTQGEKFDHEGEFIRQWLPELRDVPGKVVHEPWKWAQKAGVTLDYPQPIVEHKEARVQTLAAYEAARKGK
UniProt P37766, sequence (P37766 whole entry): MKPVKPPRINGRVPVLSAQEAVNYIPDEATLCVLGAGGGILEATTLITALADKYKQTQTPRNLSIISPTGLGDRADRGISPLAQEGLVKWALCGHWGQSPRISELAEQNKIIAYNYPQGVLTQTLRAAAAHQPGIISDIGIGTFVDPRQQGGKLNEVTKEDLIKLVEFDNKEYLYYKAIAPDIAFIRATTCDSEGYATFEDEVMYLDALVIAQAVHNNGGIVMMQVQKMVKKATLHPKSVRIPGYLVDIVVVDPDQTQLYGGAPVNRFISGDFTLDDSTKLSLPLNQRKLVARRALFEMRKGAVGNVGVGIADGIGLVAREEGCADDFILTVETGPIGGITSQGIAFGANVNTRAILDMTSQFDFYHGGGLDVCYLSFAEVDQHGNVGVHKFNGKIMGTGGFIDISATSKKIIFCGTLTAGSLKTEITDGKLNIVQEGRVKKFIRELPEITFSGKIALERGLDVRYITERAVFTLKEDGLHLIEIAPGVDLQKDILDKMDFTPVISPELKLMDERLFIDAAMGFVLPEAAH
UniProt P08194, sequence (P08194 whole entry): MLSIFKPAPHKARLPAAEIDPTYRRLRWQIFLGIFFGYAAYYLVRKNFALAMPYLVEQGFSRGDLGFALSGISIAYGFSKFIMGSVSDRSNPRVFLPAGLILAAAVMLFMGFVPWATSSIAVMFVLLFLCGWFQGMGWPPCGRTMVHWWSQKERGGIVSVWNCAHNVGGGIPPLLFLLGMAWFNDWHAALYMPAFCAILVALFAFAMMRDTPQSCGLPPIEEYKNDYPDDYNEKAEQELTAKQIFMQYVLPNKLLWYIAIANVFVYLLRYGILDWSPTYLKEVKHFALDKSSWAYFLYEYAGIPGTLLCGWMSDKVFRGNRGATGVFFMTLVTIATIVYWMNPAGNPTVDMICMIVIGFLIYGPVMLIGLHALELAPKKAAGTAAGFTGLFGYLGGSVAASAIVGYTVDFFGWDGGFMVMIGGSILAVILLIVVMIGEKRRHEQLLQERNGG
UniProt P75919, sequence (P75919 whole entry): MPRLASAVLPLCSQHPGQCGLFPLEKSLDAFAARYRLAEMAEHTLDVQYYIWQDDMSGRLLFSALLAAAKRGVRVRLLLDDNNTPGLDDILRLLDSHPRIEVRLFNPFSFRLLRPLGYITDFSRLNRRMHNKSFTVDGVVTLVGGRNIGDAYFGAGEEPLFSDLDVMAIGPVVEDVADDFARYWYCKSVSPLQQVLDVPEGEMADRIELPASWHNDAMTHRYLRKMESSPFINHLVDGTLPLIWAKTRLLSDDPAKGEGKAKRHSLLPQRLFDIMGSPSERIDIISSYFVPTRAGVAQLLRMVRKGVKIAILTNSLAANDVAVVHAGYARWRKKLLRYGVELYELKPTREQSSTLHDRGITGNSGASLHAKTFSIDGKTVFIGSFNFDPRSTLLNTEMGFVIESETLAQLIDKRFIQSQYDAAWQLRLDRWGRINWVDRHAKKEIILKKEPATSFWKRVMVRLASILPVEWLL
UniProt P0DPP7, sequence (P0DPP7 whole entry): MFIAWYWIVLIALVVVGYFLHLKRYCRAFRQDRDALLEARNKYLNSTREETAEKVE

Target	log2 fold change
UniProt P27828 (peptide sequence: DTTERPEAVTAGTVR, peptide start residue: 309)	-0.6
UniProt P21866 (peptide sequence: RHSATTAPDPLVK, peptide start residue: 118)	1.65
UniProt P06720 (peptide sequence: CVEQLANWHKELEEYKK, peptide start residue: 299)	-1.1
UniProt P15254 (peptide sequence: QALIDANLR, peptide start residue: 169)	-0.778
UniProt P00914 (peptide sequence: LSASLATGGLSPR, peptide start residue: 238)	-0.871
UniProt P09169 (peptide sequence: MPYIGLTGSYR, peptide start residue: 198)	1.26
UniProt P46887 (peptide sequence: GKFIPSKDGFSTDQSK, peptide start residue: 60)	0.606
UniProt P37344 (peptide sequence: ETLLNYR, peptide start residue: 215)	-1.98
UniProt P76938 (peptide sequence: RVHAQVMDYLTNGIPERPAR, peptide start residue: 137)	0.412
UniProt P75796 (peptide sequence: VHGLLPGKDAAAR, peptide start residue: 430)	1.01
UniProt P27296 (peptide sequence: SIPHIIVTSATLR, peptide start residue: 451)	-2.01
UniProt P37751 (peptide sequence: SQLTDDDSQFK, peptide start residue: 183)	-0.401
UniProt P77374 (peptide sequence: INHPDRLNYPMKR, peptide start residue: 106)	-0.781
UniProt P37647 (peptide sequence: LTGGSAEDAAK, peptide start residue: 275)	-1.34
UniProt P0DPP7 (peptide sequence: NKYLNSTR, peptide start residue: 41)	0.633
UniProt P39199 (peptide sequence: AWFCGHEFYVDER, peptide start residue: 97)	1.88

Target	log2 fold change
UniProt P75919 (peptide sequence: LLSDDPAKGEGK, peptide start residue: 249)	-0.826
UniProt P08194 (peptide sequence: AEQELTAK, peptide start residue: 235)	-0.739
UniProt P0A7Y8 (peptide sequence: KGVADLDNR, peptide start residue: 91)	0.915
UniProt P30178 (peptide sequence: QMGSEEQEAK, peptide start residue: 22)	-1.15
UniProt P75874 (peptide sequence: YLLDQGYHVIPVSPK, peptide start residue: 35)	0.437
UniProt P37766 (peptide sequence: AIAPDIAFIR, peptide start residue: 178)	-0.633
UniProt P76097 (peptide sequence: FGEIEQR, peptide start residue: 288)	0.885
UniProt P37685 (peptide sequence: MMLEHYQQTK, peptide start residue: 489)	-0.646
UniProt P36683 (peptide sequence: EALGLPHSDVFR, peptide start residue: 359)	0.334
UniProt P08997 (peptide sequence: TLSNGKPVTK, peptide start residue: 467)	-0.591
UniProt P30015 (peptide sequence: TGDTPAQER, peptide start residue: 132)	-2.26
UniProt P76330 (peptide sequence: FGHQAGDR, peptide start residue: 447)	-3.47
UniProt P30958 (peptide sequence: FANWPVR, peptide start residue: 673)	-0.413
UniProt P15082 (peptide sequence: QRQAAILEYLQK, peptide start residue: 5)	2.18
UniProt P37689 (peptide sequence: LVAAIKSGK, peptide start residue: 383)	-2.15
